Assay outcomes as filed in PubChem.
HTR5A ag ctr: activates human HTR5A in OPRM1-OPRD1 agonist counter-screen; P47898; HTR5A agonist assay, luminescence, cell-based; activation, % at 9.3 µM; 0.61% of 340,000 active; AID 504692; in the data active = activation mostly above about 9.5%, no sharp cut-off; inactive = mostly below about 7.6%
Target sequence (P47898 whole entry, looked up): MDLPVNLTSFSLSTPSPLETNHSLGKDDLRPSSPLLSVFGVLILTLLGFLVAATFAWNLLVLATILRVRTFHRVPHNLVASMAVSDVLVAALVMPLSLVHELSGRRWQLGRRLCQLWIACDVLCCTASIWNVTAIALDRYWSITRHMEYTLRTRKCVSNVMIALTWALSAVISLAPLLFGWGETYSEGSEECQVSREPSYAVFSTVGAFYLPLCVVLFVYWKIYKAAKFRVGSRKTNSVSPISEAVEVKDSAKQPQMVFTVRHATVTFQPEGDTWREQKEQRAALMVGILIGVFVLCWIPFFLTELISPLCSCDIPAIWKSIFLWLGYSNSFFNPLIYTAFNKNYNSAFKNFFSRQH
HTR5A inv ag: counter-screen for OPRM1-OPRD1 inverse agonists: human HTR5A inverse agonism | P47898 | HTR5A cell line, luminescence | inhibition, % at 9.3 µM | 0.083% of 340,000 active; in the data active = inhibition mostly above about 23%, no sharp cut-off; inactive = mostly below about 18%
m5-HT2A agonist: agonists of mouse serotonin 5-HT2A receptor (HTR2A). CHO-K1 mHTR2A beta-arrestin complementation, luminescence; percent of 30 µM serotonin response. activation, % at 7.6 µM. 0.66% of 360,000 active;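 active = activation above a run cutoff, the mean activation of all tested compounds plus 3 SD, cut at about 14% in these data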
MOR-DOR ag: OPRM1-OPRD1 heterodimerization agonism | activation, % at 9.3 µM | cells, luminescence | 0.3% of 340,000 active; in the data active = activation above about 18%
MOR-DOR inv ag: inverse agonist of human OPRM1-OPRD1 heterodimerization; inhibition, % at 9.3 µM; cell-based MOR-DOR heterodimer luminescence, inverse agonism; 0.21% of 340,000 active; AID 504357; P35372+P41143; in the data active = inhibition above about 22%, passing the limit was not always enough
Each line names hits and unclear results; the compound was inactive in the other large screens. A selection: hits, their analogues and other compounds. The true share with any hit is near 1.6%.

CC[C@]1(C(=O)OC)[C@H]2C(=O)N(Cc3ccccc3)C(=O)[C@H]2[C@H]2CN=C(SCC3CC3)N21	HTR5A ag ctr 5.3
CCOC(=O)C(NC(=O)N(C)C)(Nc1sc(C)c(CC)c1C#N)C(F)(F)F (stereo not drawn)	none
COc1ccc(C(=O)NC(C)CCCC(C)(C)O)cc1OC1CCN(C(C)=O)CC1 (stereo not drawn)	none
Cc1ccc(C)c(N2CCN(C(=O)c3ccc(Cl)c(NC4=NC5CS(=O)(=O)CC5S4)c3)CC2)c1 (stereo not drawn)	none
COc1ccc(C2c3ccc(O)cc3Oc3ncn4nc(-c5ccccn5)nc4c32)cc1 (stereo not drawn)	HTR5A ag ctr 12
COc1ccccc1OCC(=O)Nc1cc2c(cc1C(=O)O)OCCCO2	none
O=C(CSc1nc(-c2ccccc2)cs1)Nc1nccs1	HTR5A ag ctr 11
O=c1[nH]cnc2onc(-c3ccc(F)cc3)c12	none
C[C@@]12CCC=C[C@H]1[C@H](c1ccc(C(F)(F)F)cc1)N(Cc1ccccc1)C2=O	HTR5A ag ctr 13
CCCNS(=O)(=O)c1ccc(OCC(=O)Nc2ccc3c(c2)OCCO3)c(C)c1	HTR5A ag ctr 9.6
c1ccc(-c2nnc(-c3ccccc3)nn2)cc1	none (no result: HTR5A ag ctr, HTR5A inv ag, MOR-DOR ag, MOR-DOR inv ag)
CC(C)C(NC(=O)CCNC(=O)c1ccc([N+](=O)[O-])cc1)c1nc2ccccc2[nH]1 (stereo not drawn)	none
O=C(C1CCCCC1)N1C[C@@H](n2cc(-c3ccc(F)cc3)nn2)[C@H](O)C[C@@H]1c1ccc(Cl)cc1	none (no result: HTR5A ag ctr, HTR5A inv ag, MOR-DOR ag, MOR-DOR inv ag)
COc1ccc(OC)c(S(=O)(=O)N(C)CC(=O)N2CCOCC2)c1	HTR5A ag ctr 11
CCOC(=O)c1c(Nc2nc(C)c(C(=O)NC)s2)sc(C)c1C	none
COc1ccccc1NCC(=O)N/N=C(\C)c1cccs1	HTR5A ag ctr 14
COC(=O)c1ccc(NC(=S)N2CCCC2)cc1	none
OCC[C@@H]1C[C@@H](O)[C@H](O)[C@]2(CCc3ccccc3CO2)O1	none
COc1cc(/C=N/n2cnnc2)ccc1Oc1nc(Cl)ncc1F	none
COc1ccc2cc3cc(C(=O)NCC4COc5ccccc5O4)oc3nc2c1 (stereo not drawn)	HTR5A ag ctr 13
COc1ccc(CSc2ncnc3sccc23)cc1F	none
COc1cc(NC(=O)Cn2nc(C(F)(F)F)c(Br)c2C)cc([N+](=O)[O-])c1	HTR5A ag ctr 12
O=C(Nn1cnc2ccccc2c1=O)c1ccc(Cl)c([N+](=O)[O-])c1	none
CC(=O)Nc1cccc(-c2ccnc3c2CC(C(=O)Nc2cccc(N(C)C)c2)O3)c1 (stereo not drawn)	none (no result: HTR5A ag ctr, HTR5A inv ag, MOR-DOR ag, MOR-DOR inv ag)
O=C(NNS(=O)(=O)c1ccc(F)cc1)c1ccccc1F	HTR5A ag ctr 12
O=C(COC(=O)c1ccc(O)cc1)NCC1CCCO1 (stereo not drawn)	none
Nc1nc(Br)c2c(F)cccc2c1-c1ccc(Cl)cc1	HTR5A ag ctr 11
CC(=O)Nc1ccc(NC(=S)Nc2ccc(Br)cc2)cc1	none
COc1cc(/C=C/C(=O)OCC(=O)Nc2cc(C)c(C)cc2[N+](=O)[O-])ccc1O	HTR5A ag ctr 11
COc1cccc(CN2CCNC(=O)C2CC(=O)O)c1OC (stereo not drawn)	m5-HT2A agonist 14
Cc1ccc(CCC(=O)Nc2ccc(C)c(C)c2)o1	none
COc1ccc2[nH]cc(CCn3ccc(=O)c(C)c3C)c2c1	HTR5A ag ctr 11
O=C1NC[C@@H](c2ccccc2)OC(=O)[C@@H](Cc2ccc(F)cc2)C/C=C\C[C@@H]1CC(=O)N(CCO)Cc1ccccc1	HTR5A inv ag 48, MOR-DOR inv ag 37
Cc1noc(C)c1C(=O)Nc1sc(C)c(-c2ccccc2)c1C#N	none
CCOC(=O)c1nnn(-c2nonc2N)c1COc1ccc(F)cc1	none
COc1cc(/C=C/C(=O)OCC(=O)Nc2ccc(C)cc2[N+](=O)[O-])ccc1O	none
CC(=O)Nc1sc2c(c1-c1nc3ccccc3s1)CN(C(C)C)CC2	none
NS(=O)(=O)c1ccc(CCNC(=O)CN2CCN(S(=O)(=O)c3ccccc3F)CC2)cc1	none (no result: HTR5A ag ctr, HTR5A inv ag, MOR-DOR ag, MOR-DOR inv ag)
CC1(C)CC[C@]2(C(=O)O)CC[C@]3(CO)C(=CCC4[C@@]5(C)C[C@H](O)[C@H](O)[C@@](C)(C(=O)O)C5CC[C@]43C)[C@@H]2C1 (stereo partly drawn)	none
CCCC(C(=O)c1ccccc1)n1cncn1 (stereo not drawn)	HTR5A ag ctr 11
CCOC(=O)c1ccc(NC(=O)CSc2nnc(-c3cccs3)n2CC)cc1	none
Cn1c(=O)[nH]c(=O)c2c1nc(NC1CCCC1)n2Cc1ccccc1	HTR5A ag ctr 10.0
